Only some compounds are listed: those with a hit (about 5.4% of all), similar ones and a draw of the others.
PP5 inh – inhibitors of human protein phosphatase 5 (PP5); P53041; purified PP5c, OMFP substrate fluorescence; inhibition, % at 6.7 µM; 320,000 compounds, 0.18% hits;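 active means inhibition above the campaign's mean inhibition across all tested compounds plus 3 SD, cut at about 9.5% in these data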
PP1 counter – PP1-alpha (human) inhibition in PP5 counter-screen; P62136; purified PP1alpha, OMFP fluorescence; inhibition, % at 6.7 µM; 320,000 compounds, 0.9% hits; AID 2235;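 active means inhibition above the mean inhibition of all tested compounds plus 3 SD, computed separately for each screening campaign, cut at about 15% in these data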
Target sequence (P62136 whole entry, looked up): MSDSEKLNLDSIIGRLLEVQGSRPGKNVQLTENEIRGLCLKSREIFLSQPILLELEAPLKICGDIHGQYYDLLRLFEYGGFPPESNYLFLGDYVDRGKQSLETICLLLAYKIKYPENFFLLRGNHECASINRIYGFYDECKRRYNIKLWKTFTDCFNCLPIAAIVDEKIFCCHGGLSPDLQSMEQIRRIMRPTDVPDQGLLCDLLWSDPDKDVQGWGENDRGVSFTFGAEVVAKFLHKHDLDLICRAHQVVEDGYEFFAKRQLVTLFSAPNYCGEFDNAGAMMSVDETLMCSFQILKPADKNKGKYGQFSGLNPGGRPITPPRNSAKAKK
ALR H2O2 inh – blocks human ALR sulfhydryl oxidase activity | P55789 | AID 485317 | 290,000 compounds, 3.8% hits | purified ALR, DTT oxidation, H2O2 HRP-luminol luminescence | inhibition, % (test concentration not listed);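 active means mean replicate inhibition above about 79%, with every replicate also reaching it, limit read from the data; inconclusive means only one of the two criteria met; inactive means mean below limit and not every replicate reaching it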
Target sequence (P55789 whole entry, looked up): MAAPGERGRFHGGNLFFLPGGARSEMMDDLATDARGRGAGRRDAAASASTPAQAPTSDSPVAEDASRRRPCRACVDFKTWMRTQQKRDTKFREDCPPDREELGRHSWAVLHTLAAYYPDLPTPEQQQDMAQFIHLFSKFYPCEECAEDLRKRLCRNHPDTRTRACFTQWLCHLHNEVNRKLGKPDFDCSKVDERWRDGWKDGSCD
CSC inhib – blocks cancer stem cells | inhibition, % at 7.5 µM | cancer stem cell-like cells viability, luminescence | 300,000 compounds, 1.1% hits; in the data active means inhibition above about 75%; inconclusive means no clear call, values can overlap the other calls; tested in HMLE shEcad cells
Calb FLC – C. albicans growth modulation with fluconazole; 300,000 compounds, 0.57% hits; C. albicans CaCi-2 (fluconazole-resistant clinical isolate) + fluconazole, Alamar Blue growth, 48 h; AID 1979; growth inhibition, % (test concentration not listed);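 active means growth inhibition above about 58% in most replicates, limit read from the data, passing the limit was not always enough; inconclusive means exactly half the replicates above a set limit; inactive means most replicates below a set limit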;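 further: all wells also contain fluconazole at 8 µg/ml as a sub-toxic cotreatment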
Each line names hits and unclear results; the compound was inactive in the other large screens.

COc1ccccc1CNC(=S)Nc1cc(C)ccc1C	none
CCOCCCNC(=O)/C(C#N)=C/c1cc(Br)c(O)c(Br)c1	none (no result: PP5 inh, PP1 counter, ALR H2O2 inh, CSC inhib)
CCCc1nc(N)c(C#N)c(-c2cccnc2)c1CC	none
O=C1COc2ccc3ccccc3c21	none
Cc1ccc(-c2csc3nc4c5ccccc5c(NCCCN(C)C)nn4c(=O)c23)cc1	Calb FLC 78
Cc1cc(Oc2ccccc2)nc(-c2ccccc2O)n1	Calb FLC 104.2
Cc1cc(C)nc(SCC(=O)Nc2ccc(S(=O)(=O)Nc3onc(C)c3C)cc2)n1	ALR H2O2 inh 94
CN(C(=O)Nc1cnccc1C(F)(F)F)C1CCCCC1	none
CCCN1C(=O)/C(=C/c2ccc(N3CCCC3)c(C)c2)NC1=S	none (no result: ALR H2O2 inh)
COc1cccc(-c2nc(CS(=O)(=O)CC(=O)N3CCN(C)CC3)c(C)o2)c1	ALR H2O2 inh 97
COc1ccc(/C=N/NC(=O)c2ccc(C)cc2)cc1CN1CCN(c2ccc(F)cc2)CC1	none (no result: ALR H2O2 inh)
CN1CCN(C2=Cc3cc(Cl)ccc3Sc3cc(F)ccc32)CC1	CSC inhib 113
Cc1cccc(C(=O)NNC(=O)c2ccc(Br)cc2)c1	none
CCOc1ccccc1CNC(=O)CNC(=O)c1cccs1	none
Cc1cc(O)c(-c2cc(C(=O)Nc3ccc(S(=O)(=O)N4CCOCC4)cc3)[nH]n2)cc1C	none
CCCc1cc(C(=O)Nc2sc(C)c(CC)c2C#N)no1	none (no result: ALR H2O2 inh)
CCOC(=O)c1c(N2C(=O)Nc3ccccc3N2O)sc2c1CCCCC2	ALR H2O2 inh 95.1
Nc1ccc2c(c1)nc(Cc1ccccc1)n2CCO	ALR H2O2 inh 97
CCc1nccn1S(=O)(=O)c1cc(OC)ccc1OC	none
Nc1cccc(-c2cnc3ccccc3n2)c1	ALR H2O2 inh 99
CCOC(=O)N1CCN(C(=O)CS(=O)(=O)Cc2nc(-c3cccc(OC)c3)oc2C)CC1	none
CN(CC(=O)OCC(=O)c1c(N)n(C)c(=O)n(C)c1=O)S(=O)(=O)c1ccc(Cl)cc1	none (no result: CSC inhib)
O=C(c1cccc(Cl)c1)C1CCCN(Cc2ccc(N3CCNC3=O)cc2)C1 (centres undefined)	ALR H2O2 inh 96
CCc1ccc2c(c1)Sc1ccccc1CC2N1CCN(C)CC1 (centres undefined)	none
Nc1ccccc1-c1ccccc1N	none
COc1cc(/C=C2\C(=O)N(c3ccc(NC(C)=O)cc3)N=C2c2ccccc2)ccc1O	ALR H2O2 inh 95
O=C(c1c[nH]c2ccccc12)N1CCN(c2ccccc2)CC1	ALR H2O2 inh 87
CCCc1cc2c(=O)c(-c3ccc4c(c3)OCCO4)coc2cc1OC(=O)c1ccco1	CSC inhib 89
CCc1ccn2cc(-c3ccc4c(c3)OCO4)nc2c1	CSC inhib 78
COc1ccc(NC2CCCN(C(=O)c3ccc4[nH]c(C)c(C)c4c3)C2)cc1 (centres undefined)	ALR H2O2 inh 87.7
Cc1cc(=O)oc2cc(OCCCN3C(=O)c4ccccc4C3=O)ccc12	none
CN(C)C(=O)CNc1n[nH]c(=S)[nH]c1=O	none
Cc1ccc(N2CC(C)Cn3c2nc2c3c(=O)[nH]c(=O)n2C)cc1 (centres undefined)	none (no result: PP5 inh, PP1 counter, ALR H2O2 inh, CSC inhib)
COc1ccc(N2CCN(C(=O)Nc3ccccc3C)CC2)cc1	none
O=C(COC(=O)c1nn(-c2ccccc2)c(=O)c2ccccc12)NC1CCS(=O)(=O)C1 (centres undefined)	none
O=C(CN1CCOc2ccccc21)NCc1ccccc1	ALR H2O2 inh 98.4
CNc1ccccc1C(C)(C)c1cc(-c2cc(C)cc(C)c2)no1	CSC inhib 97
COc1ccc(N2CCN(C(=O)CCC(=O)NNc3nc4ccccc4c4nc(C)nn34)CC2)cc1	ALR H2O2 inh 98.6
Cc1ccc(NS(=O)(=O)c2cc3c4c(cccc4c2)C(=O)NC3=O)cc1C	CSC inhib 78.6 (no result: ALR H2O2 inh)
CN(C)c1ccc(CN2CCCC(O)C2)cc1 (centres undefined)	ALR H2O2 inh 97
COC(=O)/N=C(/Cc1ccc(OC)cc1)c1ccc(OC)cc1	none (no result: ALR H2O2 inh)
COc1cc(C2Nc3ccccc3NC3=C2C(=O)CC(C)(C)C3)cc(OC)c1OC (centres undefined)	none
N#CC1=C2N=C(N)c3ccccc3N2C2=C(C(=O)CCC2)C1c1ccc(F)cc1 (centres undefined)	none (no result: ALR H2O2 inh)
O=c1[nH]c(-c2ccncc2)nc2ccccc12	none
Cc1ccc(CNC(=O)c2ccc3nc4[nH]c5ccccc5c4nc3c2)cc1	none (no result: PP5 inh, PP1 counter, ALR H2O2 inh, CSC inhib)
CC1CN(C2CCCCC2)c2nc3c(c(=O)[nH]c(=O)n3C)n2C1 (centres undefined)	ALR H2O2 inh 95
Cc1ccc(NC(=O)NC(=O)CN2CCN(c3ccc(O)cc3)CC2)c(C)c1	ALR H2O2 inh 99
Cc1nc(N2CCN(S(=O)(=O)c3ccccc3)CC2)c2cc(-c3ccccc3)sc2n1	none
Cc1cccc(NC(=O)CSc2nc3ccccc3c(=O)n2C)c1	none (no result: ALR H2O2 inh)
COc1cc(CCC(=O)N2CC(C)OC(C)C2)cc(OC)c1OC (centres undefined)	none
O=C(N/N=C/c1ccc(N2CCCCC2)o1)c1ccccc1	none (no result: Calb FLC)
N#Cc1sc2nc(N3CCCCC3)c3c(c2c1N)CCCC3	ALR H2O2 inh 98
CCc1ccc2nc(N(CCN(C)C)C(=O)/C=C/c3cccs3)sc2c1	none
CCOc1ccc(-c2nc(-c3cccs3)c(CC(=O)O)s2)cc1OC	ALR H2O2 inh 89
O=C(Nc1ccccc1)Nc1nc(-c2ccc(F)c(F)c2)cs1	none
CN(Cc1cc(=O)n2ccsc2n1)c1ccccc1	ALR H2O2 inh 98
S=c1[nH]nc(-c2ccccn2)n1/N=C/c1ccc(-c2ccccc2Cl)o1	PP1 counter 15, ALR H2O2 inh 97
O=C(CCl)NN=C(c1ccccc1)c1ccccc1	ALR H2O2 inh 94
COc1cccc(CNc2nccs2)c1O	ALR H2O2 inh 88
CC(=O)c1cccc(NC(=O)N2CCCC2C(=O)Nc2ccc3c(c2)OCO3)c1 (centres undefined)	none
Cc1cc(C)c(C(=O)N2CCCC(Nc3ccc(F)cc3)C2)o1 (centres undefined)	ALR H2O2 inh 99
COc1ccc(C(=O)NC(=S)NNC(=O)c2ccc3ccccc3n2)cc1	Calb FLC 108

Assay outcomes as filed in PubChem BioAssay.
